2 compounds from PubChem BioAssay (EPA / NIEHS) can be followed below.

Results filed as inconclusive are left out. Activity calls are given as the source filed them. Rule for the calls, unless noted: active = hit-call score of the fitted dose curve at least 0.9, where 1 is the maximum; inactive = score below 0.9.

A word on the AC50: it is the concentration giving half of the maximal activity seen.

The nature of experiment [1]: UKN2_HCS_IMR90_neural_migration: University of Konstanz (UKN) Leist Lab Neural Crest Cell Migration Assay in human induced IMR90 Pluripotent Stem Cells (UKN2) (AID 2284204). The note with it: actives raise or lower the signal. In a few lines:
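Using a 96-well stopper format with PLO/laminin/fibronectin coating, neural crest cells from iPSC migrate in cytokine-supplemented N2-S medium; after 24 h, chemicals are applied for a further 24 h, then cells are imaged after dye staining.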

Experiment [2] can be described thus: CCTE_Mundy_HCI_Cortical_Synap_Neur_Matur_BPCount: CCTE's Synaptogenesis and Neurite Maturation Assay in rat cortical cells for Branch Point Count, Mundy Lab (AID 2284211). In a few lines: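 HCI read-out of branch points from MAP2/synaptophysin/Hoechst immunofluorescence; rat cortical cultures, AraC DIV 5, dosing DIV 7, fixed DIV 12; fit in positive direction vs DMSO baseline.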

Experiment [3] in a line: CCTE_Mundy_HCI_Cortical_NOG_NeuriteCount: CCTE's Neurite Outgrowth Assay in rat cortical cells for Neurite Count, Mundy Lab (AID 2284212).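 Note: cells fixed about two days after chemical exposure began.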 In a few lines: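 Rat cortical primary cells; compound added 2 h post-plating, 1/10 dilution of working solution. Anti-betaIII-tubulin/AF488 ICC; ArrayScan neurite count vs DMSO.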
Experiment [4] can be described thus: CCTE_Mundy_HCI_Cortical_Synap_Neur_Matur_NeuriteCount: CCTE's Synaptogenesis and Neurite Maturation Assay in rat cortical cells for Neurite Count, Mundy Lab (AID 2284222). The procedure, abridged: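 In this multiplexed morphology readout, rat primary cortical neurons are fixed at DIV 12 following dosing at DIV 7 and stained for MAP2, synaptophysin and nuclei. High-content image analysis yields neurite count.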

Experiment [5] can be described thus: UKN2_HCS_IMR90_cell_viability: Viability Assessment in the University of Konstanz (UKN) Leist Lab Neural Crest Cell Migration Assay in human induced IMR90 Pluripotent Stem Cells (UKN2) (AID 2284233).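 Note: viability of neural crest cells differentiated from IMR90 iPSC measured by calcein-AM fluorescence imaging; cells exposed to compound for 24 h after a 24 h migration phase.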 The procedure, abridged: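 cMINC format, iPSC-derived neural crest (IMR90); 24 h migration (EGF/FGF, N2-S), then 24 h toxicant. Calcein-AM/H-33342 stain 30 min; fluorescence intensity by HCS; DMSO-normalised, bidirectional fitting.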

A short description of experiment [6]: CCTE_Mundy_HCI_Cortical_NOG_BPCount: CCTE's Neurite Outgrowth Assay in rat cortical cells for Branch Point Count, Mundy Lab (AID 2284237).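 Note: branch points counted about two days after chemical exposure.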 The procedure, abridged:
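Measured 50.33 h after dosing, this morphology endpoint uses rat primary cortical cultures labelled for betaIII-tubulin. Branch points are quantified by high-content imaging, with DMSO as negative control and baseline.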

A short description of experiment [7]: CCTE_Mundy_HCI_hNP1_CellTiter: CCTE's Cell Titer-Glo 2 Assay in human neuroprogenitor cells for Viability, Mundy Lab (AID 2284241; active = hit-call score of the fitted dose curve at least 0.9, where 1 is the maximum;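 note: a hit is a drop in ATP luminescence versus DMSO meaning reduced viability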). In a few lines:
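Measures ATP content in human neural progenitors derived from WA09 embryonic cells. Read-out at 26.5 hours after dosing, with DMSO serving as the negative control and baseline.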

The nature of experiment [8]: CCTE_Mundy_HCI_Cortical_Synap_Neur_Matur_NeuronCount: CCTE's Synaptogenesis and Neurite Maturation Assay in rat cortical cells for Neuron Count, Mundy Lab (AID 2284242; active = hit-call score of the fitted dose curve at least 0.9, where 1 is the maximum;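 note: hits reduce neuron count versus DMSO baseline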). The procedure, abridged: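 Neuron counts come from automated high-content imaging of Hoechst nuclei and MAP2/synaptophysin immunostaining at DIV 12, with loss of signal judged against DMSO. Cultures of rat cortical cells had glial growth arrested by AraC at DIV 5; chemical exposure began DIV 7.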

Experiment [9] in a line: IUF_NPC4_neurite_area_120hr: Leibniz Research Institute for Environmental Medicine (IUF) 120-hour Neuronal Morphology Assay for Neurite Area (NPC4) (AID 2284305; active = hit-call score of the fitted dose curve at least 0.9, where 1 is the maximum). The procedure, abridged: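 Endpoint at 120 h: automated imaging of TUBB3/Hoechst-stained differentiating human neural progenitor spheres, neurite area per neuron from skeletonization. DMSO solvent control, not above 0.1%, set the baseline; medium was half-replaced on day 3.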

The nature of experiment [10]: CCTE_Mundy_HCI_iCellGluta_NOG_NeuronCount: CCTE's Neurite Outgrowth Assay in iCellGluta cells for Neuron Count, Mundy Lab (AID 2284340; active = hit-call score of the fitted dose curve at least 0.9, where 1 is the maximum;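 note: cells fixed about 48 h after compound addition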). In a few lines: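 Neuron count read by automated high-content imaging of Hoechst 33342 and betaIII-tubulin/Alexa Fluor-488 labelling in human iPSC glutamatergic neurons. Activity fitted relative to DMSO.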
A short description of experiment [11]: CCTE_Mundy_HCI_iCellGluta_NOG_NeuriteCount: CCTE's Neurite Outgrowth Assay in iCellGluta cells for Neurite Count, Mundy Lab (AID 2284342; active = hit-call score of the fitted dose curve at least 0.9, where 1 is the maximum;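 note: chemical exposure about 48 hours starting 2 hours after plating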).
Experiment [12] can be described thus: CCTE_Shafer_MEA_acute_firing_rate_mean: CCTE's Neural Acute Assay for Mean Firing Rate, Shafer Lab (AID 2284009).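 Note: analyzed for loss of signal so actives lower firing rate relative to DMSO.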 The procedure, abridged: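 Spontaneous spiking of primary rat cortical networks, DIV 13/15, 37 C. Compound 0.03-40 uM, n ≥3 wells; 40 min baseline vs 40 min treated. Endpoint fitted in loss-of-signal direction against DMSO.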
Experiment [13] can be described thus: CCTE_Shafer_MEA_acute_burst_number: CCTE's Neural Acute Assay for Single-Electrode Bursts, Shafer Lab (AID 2284013). In a few lines:
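Burst totals were derived with adaptive spike detection (8x rms threshold) on filtered signals from rat cortical cultures; change relative to pre-treatment baseline after 40-min compound exposure (0.03-40 uM) was fitted in the negative direction against DMSO.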

Experiment [14] can be described thus: CCTE_Shafer_MEA_acute_per_burst_spike_number_mean: CCTE's Neural Acute Assay for Average Number of Spikes Per Burst, Shafer Lab (AID 2284015).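 Note: hits are decreases in mean spikes per burst versus baseline.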 The procedure, abridged:
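We recorded spontaneous network firing of rat cortical neurons for 40 min before and 40 min during exposure to compound at 0.03-40 uM, at 37 C. Spikes were detected adaptively at 8x rms noise, and the change in average spikes per burst was fitted against DMSO.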

Experiment [15] can be described thus: CCTE_Shafer_MEA_acute_interburst_interval_mean: CCTE's Neural Acute Assay for Mean Interburst Interval, Shafer Lab (AID 2284016).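 Note: percent change of mean interburst interval versus each well's own pre-dose baseline; curves fitted for decrease in interburst interval relative to DMSO.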 The procedure, abridged:
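MEA recording of spontaneous network bursting in primary rat cortical cultures; mean interburst interval was compared before and after a 40-min compound exposure (0.03-40 uM) and expressed as percent change, relative to DMSO.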

Experiment [16] is described as follows: CCTE_Shafer_MEA_acute_burst_percentage_mean: CCTE's Neural Acute Assay for Percentage of Spikes in a Burst, Shafer Lab (AID 2284017). In a few lines:
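Compounds were tested at 0.03-40 uM on primary rat cortical neuron networks grown over microelectrodes, with at least three wells per compound. Spontaneous firing was recorded for 40 min before and 40 min after dosing, and the change in burst percentage was computed per well.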

The nature of experiment [17]: CCTE_Shafer_MEA_acute_burst_percentage_std: CCTE's Neural Acute Assay for Standard Deviation of Burst Percentage, Shafer Lab (AID 2284018).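 Note: fitted in the negative direction so actives lower burst percentage SD.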 The procedure, abridged: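 Primary rat cortical neurons on 16-electrode MEA wells were recorded 40 min at baseline (DIV 13 or 15), then 40 min after compound (0.03-40 uM), at 37 C. Well value is SD across electrodes of spikes-in-bursts/total spikes; endpoint is percent change, DMSO-referenced.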

The nature of experiment [18]: CCTE_Shafer_MEA_acute_per_network_burst_spike_number_mean: CCTE's Neural Acute Assay for Average Number of Spikes in a Network Burst, Shafer Lab (AID 2284019). The procedure, abridged:
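Acute exposure of rat primary cortical networks (DIV 13/15) on MEAs; adaptive spike detection at 8x rms noise, 37 C. Percent change in spikes per network burst after 40 min with compound (0.03-40 uM), negative direction vs DMSO.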

A short description of experiment [19]: CCTE_Shafer_MEA_acute_per_network_burst_spike_number_std: CCTE's Neural Acute Assay for Standard Deviation of Number of Spikes in a Network Burst, Shafer Lab (AID 2284020).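 Note: fitted for decrease in spike-number SD versus DMSO so actives lower it.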 In a few lines: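 Acute MEA exposure, rat cortical neurons, 0.03-40 uM. Per-well % change versus own baseline; DMSO as negative control.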
Experiment [20] is described as follows: CCTE_Shafer_MEA_acute_per_network_burst_electrodes_number_mean: CCTE's Neural Acute Assay for Mean Number of Electrodes in a Network Burst, Shafer Lab (AID 2284021).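 Note: curves fitted for decreases only so hits reduce electrodes per burst.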 In a few lines:
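Percent change from baseline was computed as mean electrode count per network burst, comparing 40 min recordings before and during compound (0.03-40 uM) exposure. Cultures were rat cortical neurons at DIV 13 or 15, recorded on MEAs at 37 C with an adaptive 8x rms threshold.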

Turning to `Cc1c(O)cccc1C(=O)N[C@@H](CSc1ccccc1)[C@H](O)CN1C[C@H]2CCCC[C@H]2C[C@H]1C(=O)NC(C)(C)C`, the result in [1] and in [5] was inactive. Moreover, the AC50 in experiment [2] is 4.72 µM (active); in [3], 33.8 µM (active); in experiment [4], 5.46 µM (active); in experiment [6], 15.4 µM (active); in experiment [7] it was 11.1 µM (active); in experiment [8], 4.18 µM (active). Besides, the half-maximal activity concentration (AC50) in [9] was 8.75 µM (active); in experiment [10] it was 39.4 µM (active); in experiment [11], 37.4 µM (active).
Regarding `CC1(C)S[C@@H]2[C@H](NC(=O)[C@H](N)c3ccc(O)cc3)C(=O)N2[C@H]1C(=O)O`, the outcome in [12], in [13], in experiment [14], in experiment [15], in [16] and in experiment [17] was inactive. In addition, the outcome in experiment [18], in [19] and in [20] was inactive.
